Source: PubChem
In the library only some 21% were active in any assay of this set; here they are far more common.
Shiga toxin inh: A qHTS for Small Molecule Inhibitors of Shiga Toxin; inhibition, % at 38.7 µM; Vero cells, Shiga toxin protein synthesis inhibition reporter; AID 2315, 2010; 9.2% of 290,000 active; in the data active = inhibition mostly above about 28%, no sharp cut-off; inactive = mostly below about 43%; also: 0% is about no effect
Pf growth 48h: Primary qHTS for delayed death inhibitors of the malarial parasite plastid, 48 hour incubation. Potency, µM (series often up to 28.7 µM), for inactives: top-dose activity change, negative = inhibition, most hits filed as inhibitors. 5.9% of 310,000 active. AID 504832, 2011. P. falciparum luciferase growth in erythrocytes, 48 h; also: potency is read from the fitted curve at half-maximal effect; % is scaled to controls: 0 for no effect and ±100 for the full control effect
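Compounds are pin-transferred into medium, infected erythrocytes (2% hematocrit, 0.1% parasitemia final) are added, and plates sit one parasite generation at 37 C in 5% CO2. Detection reagent is then added and luminescence measured.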
Pf growth 96h: Primary qHTS for delayed death inhibitors of the malarial parasite plastid, 96 hour incubation | AID 504834, 2011 | P. falciparum luciferase reporter growth, 96 h | Potency, µM (highest dose often 28.7 µM), inactives show top-dose activity change, negative = inhibition, usual class: inhibitors | 6.9% of 320,000 active; also: potency is read from the fitted curve at half-maximal effect; % is scaled to controls: 0 for no effect and ±100 for the full control effect
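Two parasite generations (96 h, 37 C, 5% CO2) of compound exposure in infected erythrocytes (0.05% parasitemia, 2% hematocrit). Luciferase-reporter P. falciparum; decreased luminescence indicates inhibited growth, aimed at apicoplast-acting delayed death.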
CHX counter: Cycloheximide Counterscreen for Small Molecule Inhibitors of Shiga Toxin; cell reporter, cycloheximide protein synthesis inhibition counterscreen; max response, %; 12% of 300,000 active; in the data active = max response mostly above about 13%, no sharp cut-off; inactive = mostly below about 14%; also: read at 38.3 µM for the half of the compounds with a filed dose; 0% is about no effect
HCMV antiviral: qHTS Assay for inhibitors of the human cytomegalovirus (HCMV); HFF cells, HCMV-luciferase reporter, 72 h; active compounds read low; activity change, negative = inhibition, % at 57.5 µM; 4.5% of 410,000 active; in the data active = activity change below about -60%; inconclusive = no clear call, values can overlap the other calls; inactive = above about -39%; also: % is scaled to controls: 0 for no effect and ±100 for the full control effect
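Inhibition of viral replication was scored as loss of reporter luminescence in HFFs infected with HCMV-luciferase (MOI 1 PFU/cell) for 72 h; compounds tested at 2 doses, normalized to buffer and Salinomycin controls.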
HCV inhibitor: qHTS Assay for Inhibitors of Hepatitis C Virus (HCV); Huh7.5.1 HCVcc-Cre infection, luciferase reporter, 44 h; Potency, µM (series often up to 41.8 µM), inactives show top-dose activity change, negative = inhibition, usual class: inhibitors; 3.4% of 340,000 active; AID 651820, 2012; also: potency is read from the fitted curve at half-maximal effect; % is scaled to controls: 0 for no effect and ±100 for the full control effect
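Infectious HCVcc-Cre (~0.5 moi) was added to cells just after compound, with cells seeded 4 h earlier at 1,000 per well. Luciferase activity after 44 h culture reported infection; substrate was incubated 15 min at room temperature before reading.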
An asterisk follows results filed as active; ? = inconclusive; / = no result given. Unless noted, calls follow the shape of the dose curve; as a rule, active = well fitted inhibition curve with a large enough effect; inconclusive = small, poorly fitted or top-dose-only effect, or another doubt; inactive = no such curve, though single readings can be large or run the other way.

SMILES	Shiga toxin inh	Pf growth 48h	Pf growth 96h	CHX counter	HCMV antiviral	HCV inhibitor
CCCCCCCC(=O)C(C)C(=O)N(C)[C@H](Cc1ccc(OC)cc1)C(=O)N(C)[C@H](C(N)=O)C(C)C (stereo partly drawn)	/	/	/	/	15	0.56µM*
O=C1c2ccccc2C(=O)N1CC(O)COc1ccc(Br)cc1 (stereo not drawn)	90	98%	?	13*	7	24%
Cc1csc2nc(-c3cccc(NC(=O)C(C)C)c3)cn12	/	/	/	/	1	/
CCn1c(/C=C/c2cc(Br)ccc2O)nc2ccccc2c1=O	-8	0.93µM*	-3%	-2	-93*	?
CN(Cc1ccccc1F)C(=O)c1ccc2c(=O)n3c(nc2c1)CCC3	/	?	-1%	/	-4	17%
COc1ccc(N2CCN(C(=O)Nc3cn(CC(C)C)c(=O)c4ccccc34)CC2)cc1	/	/	/	/	-25	/
Cc1ccc(C)c(C(=O)N(Cc2nc(-c3ccc(Cl)cc3)no2)C(C)C)c1	-3	/	-5%	8	-17	10µM*
O=C(/C=C/c1ccc2ccccc2n1)c1cc(Br)ccc1O	80*	?	?	43*	0	9%
Cc1cccc(CN(C(=S)Nc2c(C)cccc2C)c2cccnc2)c1	14	-4%	-8%	4	0	3%
O=C(CCc1nnc2n(Cc3ccc(Cl)cc3)c(=O)c3ccccc3n12)NCCN1CCCC1	-2	?	?	-3	-14	3.5µM*
CCOc1ccccc1CNc1nc2nc(C)c(CC(=O)OC)c(=O)n2[nH]1	/	/	/	/	12	/
Brc1c(CSc2nc3ccccc3s2)nc2ncccn12	43	3%	3.3µM*	23*	38	-6%
Cn1nc(C(F)(F)F)c(C#N)c1N1CCN(c2ccccc2)CC1	24	?	/	1	?	?
OC(Cc1ccnc2ccccc12)C(Cl)(Cl)Cl (stereo not drawn)	/	/	/	/	-80*	11µM*
CNc1nc(-c2ccc3c(c2)CCN3C(=O)c2ccccc2C)cs1	64*	?	-12%	34*	-35	?
CCN(CC)CCOC(=O)c1ccc(N/C=C(/C#N)c2nc(-c3cccc(OC)c3)cs2)cc1	1	?	0.47µM*	3	-20	15%
COC(=O)[C@]12CCCCC=C1N(CCc1ccc(OC)c(OC)c1)C(=O)[C@H](CC(=O)N1CCN(C(=O)c3ccco3)CC1)C2	/	/	/	/	-9	/
Oc1ccccc1-c1cncn1Cc1ccccc1	-3	/	15µM*	-3	?	?
Cc1ccc(N(C(=O)Cn2nnc3ccccc32)C(C(=O)NCc2ccccc2)c2ccccn2)cc1 (stereo not drawn)	-3	?	?	-3	?	-28%
C(=N\N1CCN(c2ccccc2)CC1)/c1ccccc1	21	47%	-2%	14	-4	9%
CC(NC(=O)C(C)N1CCN(Cc2ccccc2)CC1)c1ccc(F)cc1 (stereo not drawn)	44	0%	32%	-2	6	7%
C/C(=N\NC(=O)c1cc(-c2cccnc2)nc2ccccc12)c1ccc(O)cc1O	13	9.3µM*	?	9	-94*	4µM*
COc1cc(/C=C/C(=O)Nc2cccc(S(=O)(=O)NC3=NCCCCC3)c2)ccc1OCC#N	/	10µM*	?	/	-31	6.3µM*
O=Cc1ccc(-c2ccc([N+](=O)[O-])cc2Cl)o1	8	3%	-15%	10	-66*	1%
CC(=O)N1CCc2c(sc(NC(=O)CS(=O)(=O)c3ccc(F)cc3)c2C(N)=O)C1	/	0%	14%	/	-32	20%
CCOCCCNC(=O)c1ccc2c(c1)ncn2-c1ccc(CC)cc1	87	?	17%	32	-64*	-11%
